In PubChem BioAssay:
Where “and” joins values, the source holds several entries; their conditions need not be identical. Identical values can stand only once. Calls of active or inactive are those of the source.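 How the source made its calls, unless noted: active means compounds whose cell count with miR-34 switched on is under 0.7 times the count with it off; inactive means the rest.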

Tests used:
[1] = tested on: Aerobactin synthetase IucA (Klebsiella pneumoniae); experiment: IucA aerobactin synthetase inhibitors, biochemical, Tocris library, absorbance (AID 1345561; call rule not given here;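 further: 100% = enzyme without compound and 0% = no enzyme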); conditions: purified IucA enzyme assay, absorbance (OD) read-out; stronger effect = lower value;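 tested at 8 µM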
[2] = sensitizers of A549 cells to miR-34 induction, primary screen, imaging, A549 dox-inducible miR-34, nuclei and caspase counts (AID 1347080); conditions: A549 miR-34 inducible, Hoechst nuclei count, 48 h
[3] = viability rescue of complex I mutant cybrids, primary screen, cell-based, galactose medium, ATP luminescence (AID 1645843;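 active means z-score of at least 1.8 in each of two replicates, scored against plate mean and spread of sample wells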;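 further: positive z means more ATP and so rescue of galactose-driven cybrid death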); conditions: complex I mutant cybrid cells, 72 h, stronger effect = higher value
[4] = liver-stage malaria parasite growth inhibition, primary screen, cell-based, HepG2, luciferase luminescence, HepG2 viability (AID 624349; in the data active means parasite load remaining mostly below about 12%, no sharp cut-off; inactive means mostly above about 10%;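 further: 100% = mean of DMSO negative control wells on the same plate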); conditions: P. berghei liver stage in HepG2, luciferase luminescence, concentration not given here; parasite load remaining: stronger effect = lower value; viability: measured here: HepG2 viability without parasites
[5] = LFS_MB_P medulloblastoma growth inhibition, cell-based, chromothripsis tumors, cisplatin or BGB combos (AID 1671449; in the data active means inhibition above about 80%;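 further: cells exposed for 96 hours; 0% = vehicle DMSO and 100% = killing by high DMSO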); conditions: LFS_MB_P medulloblastoma cells
[6] = HDN33 neuroblastoma growth inhibition, cell-based, chromothripsis tumors, cisplatin or BGB combos (AID 1671450; in the data active means inhibition above about 80%;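 further: cells exposed to compound for four days; 0% = vehicle DMSO and 100% = cell killing by high DMSO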); conditions: HDN33 neuroblastoma cells, stronger effect = higher value
[7] = ICB984 medulloblastoma cell growth inhibition, synergistic combos for chromothripsis tumors, cisplatin or BGB combos (AID 1671451; call rule not given here;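 further: cells exposed for 96 hours before readout; 0% = vehicle DMSO and 100% = killing by high DMSO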); conditions: ICB984 medulloblastoma cells, drug combinations, stronger effect = higher value
[8] = HTB85 osteosarcoma cell growth inhibition, synergistic combos for chromothripsis tumors, BGB or cisplatin IC20 combos (AID 1671453; in the data active means inhibition above about 80%;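 further: cells exposed for 96 hours before readout; 0% = vehicle DMSO and 100% = high DMSO killing control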); conditions: HTB85 osteosarcoma cells, drug combinations, stronger effect = higher value
[9] = stronger effect = lower value, cell number ratio, induced over uninduced
[10] = measured here: relative caspase fold change +Dox/-Dox
[11] = measured here: total cells with miR-34 induction, stronger effect = lower value
[12] = measured here: total cells without miR-34 induction

For `CCCCCCCCC(=O)NCc1cc(OC)c(O)cc1I`, the remaining activity [1] was 120% (inactive), the fold change [2, 9] was 0.949 (inactive) and the fold change [2, 10] was 0.652. For the same molecule, the cell count [2, 11] was 8140, the cell count [2, 12] was 8580 and the z-score [3] was -0.615 (inactive).
With `COC(=O)/C=C/c1cc(O)ccc1O` the remaining activity [1] was 98.4% (inactive), the fold change [2, 9] was 0.869 (inactive) and the fold change [2, 10] was 0.871. For the same molecule, the cell count [2, 11] was 8110, the cell count [2, 12] was 9340 and the z-score [3] was -1.21 (inactive).
For `COC(=O)c1c(-c2cc(OC)c(OC)c(OC)c2)c2ccnc(OCc3ncccn3)c2c(=O)n1Cc1ccnc(C)c1`, the remaining activity [1] was 117% (inactive), the fold change [2, 9] was 0.972 (inactive) and the fold change [2, 10] was 0.845. For the same molecule, the cell count [2, 11] was 8000, the cell count [2, 12] was 8240 and the z-score [3] was -0.06 (inactive).
With `N#CC(Cc1ccc(O)cc1)c1ccc(O)cc1` (stereo unspecified) the remaining activity [1] was 90.6% (inactive), the fold change [2, 9] was 0.917 (inactive) and 0.865 (inactive) and the fold change [2, 10] was 0.401 and 1.73. The cell count [2, 11] was 5410 and 8710, the cell count [2, 12] was 5900 and 10100 and the z-score [3] was 2.66 (active).
In the case of `CCCNC(=O)N1N=C(c2ccc(N)cc2)c2cc3c(cc2C1C)OCO3` (stereo unspecified), the remaining activity [1] is reported as 101% (inactive), the fold change [2, 9] is reported as 0.903 (inactive) and the fold change [2, 10] is reported as 1.06. The cell count [2, 11] was 8160, the cell count [2, 12] was 9040 and the z-score [3] was 0.065 (inactive).
For `COc1ccccc1N1CCN(CCN2C(=O)c3ccccc3C(C)(C)C2=O)CC1`, the remaining activity [1] was 124% (inactive), the fold change [2, 9] was 1.04 (inactive) and the fold change [2, 10] was 1.01. The cell count [2, 11] was 7580, the cell count [2, 12] was 7320 and the z-score [3] was -0.455 (inactive).
For `CC(C)C1C2CCC(C2)C1N` (stereo unspecified), the remaining activity [1] was 119% (inactive), the fold change [2, 9] was 0.973 (inactive) and the fold change [2, 10] was 0.597. The cell count [2, 11] was 9360, the cell count [2, 12] was 9620 and the z-score [3] was -0.42 (inactive).
With `COc1[nH]c2ccc(F)cc2c1C(=O)OCC1CCN(CCNS(C)(=O)=O)CC1` the remaining activity [1] was 110% (inactive), the fold change [2, 9] was 0.927 (inactive) and the fold change [2, 10] was 0.654. For the same molecule, the cell count [2, 11] was 8220, the cell count [2, 12] was 8880 and the z-score [3] was -0.185 (inactive).
With `N#C/C(=C\c1ccc(O)c(O)c1)C(=O)Nc1ccccc1` the remaining activity [1] was 117% (inactive), the fold change [2, 9] was 1.02 (inactive) and 0.911 (inactive) and the fold change [2, 10] was 0.933 and 1.77. For the same molecule, the cell count [2, 11] was 7050 and 7400, the cell count [2, 12] was 6920 and 8120 and the z-score [3] was -1.14 (inactive) and -0.745 (inactive).
With `NS(=O)(=O)c1cccc2c1c([N+](=O)[O-])cc1nc(O)c(O)nc12` the remaining activity [1] was 120% (inactive), the fold change [2, 9] was 1.03 (inactive) and 0.923 (inactive) and the fold change [2, 10] was 1.03 and 0.947. The cell count [2, 11] was 11000 and 9080, the cell count [2, 12] was 10700 and 9830 and the z-score [3] was 0.68 (inactive) and 0.65 (inactive).
In the case of `N#C/C(=C\c1ccc(O)c(O)c1)C(N)=O`, the remaining activity [1] is reported as 122% (inactive), the fold change [2, 9] is reported as 0.887 (inactive) and the fold change [2, 10] is reported as 1.74. For the same molecule, the cell count [2, 11] was 9080, the cell count [2, 12] was 10200 and the z-score [3] was -0.47 (inactive).
With `CC(=O)N(O)[C@@H]1c2cc(C#N)ccc2OC(C)(C)[C@H]1O` the remaining activity [1] was 89.1% (inactive), the fold change [2, 9] was 0.882 (inactive) and the fold change [2, 10] was 2.17. The cell count [2, 11] was 8800, the cell count [2, 12] was 9980 and the z-score [3] was 0.655 (inactive).
With `O=c1cc(N2CCNCC2)oc2c(-c3ccccc3)cccc12` the parasite load remaining [4] was 25.4% (inactive), the viability [4] was 90.4% and the remaining activity [1] was 83.1% (inactive). The fold change [2, 9] was 0.968 (inactive), the fold change [2, 10] was 1.21 and the cell count [2, 11] was 7780. The cell count [2, 12] was 8040 and the z-score [3] was 1.52 (inactive).
With `C#CCN1C(C)=C(C(=O)OC)C(c2cccc([N+](=O)[O-])c2)C(C(=O)OCC)=C1C` (stereo unspecified) the remaining activity [1] was 122% (inactive), the fold change [2, 9] was 0.951 (inactive) and the fold change [2, 10] was 0.816. For the same molecule, the cell count [2, 11] was 7120, the cell count [2, 12] was 7490 and the z-score [3] was -0.3 (inactive).
With `O=c1[nH]cnc2ccccc12` the remaining activity [1] was 102% (inactive), the fold change [2, 9] was 0.942 (inactive) and the fold change [2, 10] was 1.88. For the same molecule, the cell count [2, 11] was 8900, the cell count [2, 12] was 9450 and the z-score [3] was -0.085 (inactive). For the same molecule, the inhibition ([5]; at 0.5 µM, stronger effect = higher value) was -17.1% (inactive), the inhibition ([5]; measured here: combination with BGB IC20, at 0.005 µM) was -35.2% and the inhibition ([5]; measured here: combination with BGB IC40, at 0.005 µM) was -30.5%. It also gave an inhibition ([5]; measured here: combination with BGB IC40, at 0.05 µM) of -20.2%, an inhibition ([5]; measured here: combination with cisplatin, at 0.5 µM, stronger effect = higher value) of -41% and an inhibition ([5]; measured here: combination with cisplatin, at 5 µM, stronger effect = higher value) of -52.6%. For the same molecule, the inhibition ([6]; BGB combo, at 5 µM) was -24.4%, the inhibition ([6]; at 0.5 µM) was -4.24% (inactive) and the inhibition ([6]; cisplatin combo, at 5 µM) was 7.34%. It also gave an inhibition ([6]; measured here: with BGB IC20 combination, at 0.5 µM) of 2.06%, an inhibition ([6]; measured here: with cisplatin IC20 combination, at 0.5 µM) of -23.5% and an inhibition ([6]; single agent, at 5 µM) of 3.32%. The inhibition ([7]; BGB IC20 combo, at 0.005 µM) was -9.29%, the inhibition ([7]; BGB IC40 combo, at 0.005 µM) was -31.8% and the inhibition ([7]; BGB IC40 combo, at 0.05 µM) was -19.2%. For the same molecule, the inhibition ([7]; at 0.5 µM) was -16.4% (inactive), the inhibition ([7]; cisplatin combo, at 0.05 µM) was -23.5% and the inhibition ([7]; cisplatin combo, at 0.5 µM) was -12.5%. For the same molecule, the inhibition ([7]; cisplatin combo, at 5 µM) was -22.5%, the inhibition ([7]; measured here: 5 uM single agent, at 5 µM) was -4.22% and the inhibition ([8]; at 0.5 µM) was -3.81% (inactive). For the same molecule, the inhibition ([8]; measured here: with BGB IC20, at 0.5 µM) was -2.72%, the inhibition ([8]; measured here: with BGB IC20, at 5 µM) was 7.21% and the inhibition ([8]; measured here: with cisplatin IC20, at 0.5 µM) was 2.1%. For the same molecule, the inhibition ([8]; measured here: with cisplatin IC20, at 5 µM) was -54.4% and the inhibition ([8]; single agent, at 5 µM) was -7.3%.
For `Nc1ccc(-c2cccc3c(=O)cc(N4CCOCC4)oc23)cc1`, the parasite load remaining [4] was 43.6% (inactive), the viability [4] was 83.4% and the remaining activity [1] was 104% (inactive). For the same molecule, the fold change [2, 9] was 0.901 (inactive), the fold change [2, 10] was 1.45 and the cell count [2, 11] was 3870. The cell count [2, 12] was 4300 and the z-score [3] was 4.44 (active).
In the case of `Brc1cc2c(cc1[C@H]1Nc3ccccc3[C@H]3C=CC[C@H]31)OCO2` (racemic), the remaining activity [1] is reported as 123% (inactive), the fold change [2, 9] is reported as 0.953 (inactive) and the fold change [2, 10] is reported as 1.69. The cell count [2, 11] was 6570, the cell count [2, 12] was 6900 and the z-score [3] was -0.975 (inactive).
With `O=C(CCCc1ccc(-c2ccccc2F)cc1)Nc1ccc(O)cc1` the parasite load remaining [4] was 21.2% (inactive), the viability [4] was 102% and the remaining activity [1] was 95.9% (inactive). For the same molecule, the fold change [2, 9] was 1.05 (inactive), the fold change [2, 10] was 1.19 and the cell count [2, 11] was 2340. The cell count [2, 12] was 2220 and the z-score [3] was -0.66 (inactive).
With `N#C/C(=C\c1ccc(O)c(O)c1)C(=O)NCCCc1ccccc1` the remaining activity [1] was 98.4% (inactive), the fold change [2, 9] was 0.871 (inactive) and the fold change [2, 10] was 1.07. The cell count [2, 11] was 7250, the cell count [2, 12] was 8330 and the z-score [3] was -0.64 (inactive).
